Screens deposited in PubChem BioAssay by several laboratories.
Gli-Sufu block – Gli-Sufu pathway antagonists, primary screen, luciferase luminescence, Sufu-KO-LIGHT cells, uHTS; AID 588413, 2011; actives 0.74% (n = 340,000); Sufu-KO-LIGHT fibroblasts, Gli luciferase reporter luminescence; inhibition, % at 5 µM;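 active means inhibition above about 55%, limit read from the data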;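 further: 0% = DMSO-treated cells and 100% = wells with medium but no cells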
NCOA3 inh – SRC3 coactivator transcriptional activity inhibitors, primary screen, cell-based, luminescence; HEK293 GAL4-SRC3 luciferase reporter; inhibition, % at 3.6 µM; actives 0.17% (n = 360,000);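 active means inhibition above a per-campaign cutoff, the mean of all compounds plus 3 SD, cut at about 60% in these data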;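 further: 0% = DMSO-treated cells and 100% = gossypol-treated cells at 36 µM; higher means less SRC3-driven luciferase light from the GAL4 reporter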
NR2F2 inh – NR2F2 transcriptional activity inhibitors, primary screen, cell-based, luciferase reporter, HEK293T, luminescence; HEK293T NGFI-A luciferase reporter; inhibition, % at 8.6 µM; actives 0.7% (n = 370,000);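 active means inhibition above a per-plate cutoff, mean inhibition of test wells between control levels plus 3 SD, cut at about 38% in these data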;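 further: cells cotransfected with COUP-TFII expression vector driving the NGFI-A reporter; 0% = median of COUP-TF2 test wells and 100% = reporter-only cells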
NCOA1 inh – SRC1 coactivator transcriptional activity inhibitors, primary screen, cell-based, luminescence; Nuclear receptor coactivator 1 (Homo sapiens), Q15788; actives 0.12% (n = 360,000); inhibition, % at 3.6 µM; AID 588354, 2011; HEK293 GAL4-SRC1 luciferase reporter;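 active means inhibition above the campaign mean plus 3 SD, with each screening campaign given its own cutoff, cut at about 60% in these data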;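 further: 0% = DMSO treated cells and 100% = gossypol at 36 µM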
LRH-1 inv ag – LRH-1 (NR5A2) inverse agonists, primary screen, cell-based, luminescence, HEK293T, StAR-luciferase reporter. Nuclear receptor subfamily 5 group A member 2 (Homo sapiens), O00482. LRH-1 transfected, 24 h. inhibition, % at 3.6 µM. actives 0.13% (n = 360,000);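 active means inhibition above the mean inhibition of all tested compounds plus 3 SD, cut at about 73% in these data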;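 further: 0% = DMSO wells and 100% = reporter-only cells lacking LRH-1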
Target sequence (O00482 whole entry, looked up): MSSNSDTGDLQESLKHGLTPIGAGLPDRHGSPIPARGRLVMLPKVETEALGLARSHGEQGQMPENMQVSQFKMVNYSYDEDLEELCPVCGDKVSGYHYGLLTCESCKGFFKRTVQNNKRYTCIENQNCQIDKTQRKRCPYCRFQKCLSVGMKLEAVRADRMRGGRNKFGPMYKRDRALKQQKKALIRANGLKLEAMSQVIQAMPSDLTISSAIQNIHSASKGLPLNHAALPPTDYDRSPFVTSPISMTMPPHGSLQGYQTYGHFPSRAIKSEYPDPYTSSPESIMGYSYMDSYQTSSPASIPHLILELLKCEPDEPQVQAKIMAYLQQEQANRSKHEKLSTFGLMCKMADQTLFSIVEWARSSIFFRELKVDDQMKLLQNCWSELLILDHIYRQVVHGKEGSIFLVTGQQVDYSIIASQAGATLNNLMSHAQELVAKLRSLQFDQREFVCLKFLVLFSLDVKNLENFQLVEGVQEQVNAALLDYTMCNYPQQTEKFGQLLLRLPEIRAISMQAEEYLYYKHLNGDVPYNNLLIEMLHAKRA
NCOA2 inhibitor – inhibition of GAL4-SRC2 driven luciferase reporter, primary screen, SRC2 inhibitor project, cell-based, luminescence; actives 0.17% (n = 370,000); inhibition, % at 9 µM; Nuclear receptor coactivator 2 (Homo sapiens), Q15596; HEK293 GAL4-SRC2 luciferase reporter;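 active means inhibition above the mean inhibition of all tested compounds plus 3 SD, set per campaign, cut at about 52% in these data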;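 further: 0% = DMSO treated cells and 100% = cells given Gossypol at 36 µM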
Gli antag conf – Gli-SUFU pathway antagonists, confirmation, single concentration, luciferase luminescence, Sufu-KO-LIGHT cells. shares compounds with Gli-Sufu block. Gli luciferase reporter. inhibition, % at 5 µM. actives 40% (n = 2,500);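 active means mean inhibition at 5 µM reaching about 45%, limit read from the data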;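 further: plate controls were DMSO-treated cells for no effect and wells lacking cells for full effect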
Gli cytotox – cytotoxicity in Sufu-KO-LIGHT cells, confirmation, cytotoxicity control for Gli-SUFU antagonist project, cell-based, ATP luminescence, single concentration; shares compounds with Gli-Sufu block; cytotoxicity, % at 5 µM; actives 32% (n = 2,500); AID 651994, 2013;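 active means mean cytotoxicity at 5 µM above about 25%, limit read from the data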;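 further: cells exposed to compound overnight for roughly 16 to 18 hours; plate controls were DMSO wells with cells for no effect and medium without cells for full effect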
Wnt3a counter – Wnt3a reporter signal inhibition, confirmation, counter-screen for Gli-SUFU antagonist project, Wnt-LIGHT cells, luminescence, single concentration | shares compounds with Gli-Sufu block | actives 20% (n = 2,500) | Wnt3a-driven luciferase reporter | inhibition, % at 6.25 µM;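 active means mean inhibition above about 25%, limit read from the data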
* = called active by the depositor; · = no result given. A selection: hits, their analogues and other compounds. The true share with any hit is near 1.3%.

SMILES | Gli-Sufu block | NCOA3 inh | NR2F2 inh | NCOA1 inh | LRH-1 inv ag | NCOA2 inhibitor | Gli antag conf | Gli cytotox | Wnt3a counter
O=C(NC1CCCCN(Cc2cccc(F)c2)C1=O)c1ccc2ccccc2c1 (stereo not drawn) | · | · | -19.5 | · | · | -26.1 | · | · | ·
Cn1c(=O)c2c(nc(NCc3ccco3)n2Cc2ccc(Cl)cc2Cl)n(C)c1=O | 66.6* | -3.9 | 4.5 | 4.8 | -5.1 | -6.1 | 67.0* | 29.2* | 20.2
CCCCN1C(=O)N2Cc3cc(OC)ccc3C2CS1(=O)=O (stereo not drawn) | · | · | -43.9 | · | · | -53.3 | · | · | ·
O=C(CCc1nc2sc3c(c2c(=O)[nH]1)CCCC3)Nc1cccc(Cl)c1 | 70.2* | -9.5 | -7.3 | -5.6 | -4.2 | -15.2 | 27.5 | 6.0 | -10.8
O=C(c1ccc(CSc2nc3ccncc3[nH]2)cc1)N1CCCCCC1 | -43.4 | -53.3 | -14.9 | -75.2 | -77.3 | -41.7 | · | · | ·
CN(C)c1cccc(NC2=CC(=[N+]3CCOCC3)CC(C)(C)C2)c1 | 12.1 | 7.2 | 11.5 | -9.1 | 2.7 | 3.9 | · | · | ·
COC(=O)[C@]12C[C@H](CC(=O)NCCCN3CCCC3=O)C(=O)N(Cc3ccc(Cl)cc3Cl)C1=C[C@H](COCc1ccccc1)O[C@@H]2C | · | · | 6.6 | · | · | -7.8 | · | · | ·
CC(=O)/C(N=Nc1ccc(C(=O)O)cc1[N+](=O)[O-])=C(\C)O | 80.0* | 24.8 | 14.2 | 4.1 | 3.9 | -10.8 | 7.5 | 5.3 | -13.6
COc1ccc(C2CC(c3cccs3)=NN2C(=O)CSc2nc(=O)n3ccccc3n2)cc1 (stereo not drawn) | 80.0* | -19.3 | 0.5 | -18.2 | -32.5 | -37.7 | 28.5 | 25.9* | 66.5*
CSc1ccc(CNCc2ccc3c(c2)OCO3)cc1 | 4.5 | 1.6 | 16.1 | 18.1 | 20.4 | 8.2 | · | · | ·
CC(C)(C)c1ccc(-c2nnc(SCC(=O)Nc3ccc(S(=O)(=O)Nc4nccs4)cc3)n2Cc2ccco2)cc1 | · | · | 1.6 | · | · | -5.7 | · | · | ·
O=C(CCn1nnc(-c2cccs2)n1)N1CCOCC1 | · | · | 1.7 | · | · | -2.4 | · | · | ·
Oc1ccccc1N=N/C(=N/Nc1ccccc1O)c1ccccc1 | 1.0 | -17.8 | 16.1 | -5.3 | 6.6 | -38.0 | · | · | ·
CCCCNC(=O)C1(C(=O)C2CC2)CC(c2ccccc2C(F)(F)F)=NO1 (stereo not drawn) | · | · | -10.1 | · | · | -30.5 | · | · | ·
Cc1ccc(OCC(=O)Nc2ccncc2)cc1C | · | -14.8 | 19.7 | -5.3 | 2.5 | -6.7 | · | · | ·
CC(C)=CCSc1nnc([C@@H](NC(=O)OC(C)(C)C)C(C)C)o1 | 60.0* | 15.3 | 7.7 | -19.2 | -5.6 | -4.6 | 10.2 | 25.4* | -32.0
Cc1c(C(=O)Nc2ccc(-c3nnc4n3CCCCC4)cc2)oc2ccc(Br)cc12 | 51.7 | 15.8 | 11.4 | -6.5 | -50.3 | -9.6 | 31.9 | 12.8 | -96.7
CCN1CCc2c(sc(NC(=O)c3cc4ccccc4cc3OC)c2C(N)=O)C1 | 69.1* | -8.7 | -5.0 | -13.1 | -12.1 | 14.4 | 20.1 | 17.7 | -47.6
COc1cc(CC2COC(=O)C2Cc2ccc(O)c(OC)c2)ccc1O (stereo not drawn) | · | · | 35.9 | · | · | 12.8 | · | · | ·
CC(=O)Nc1cccc(NC(=O)CCn2cnc3cc(C)c(C)cc32)c1 | 58.1* | 5.7 | -1.0 | -5.4 | -5.2 | -9.0 | 10.6 | 6.4 | -56.6
Cc1cc(C)c(/C=N/NC(=O)c2nnn(-c3nonc3N)c2CN2CCC(C)CC2)c(C)c1 | 35.5 | 9.1 | 0.0 | 2.8 | 13.2 | 12.0 | · | · | ·
COc1cccc2sc(=NC(=O)CS(=O)(=O)c3ccccc3)n(C)c12 | · | -18.4 | -1.5 | -20.7 | 13.5 | -14.6 | · | · | ·
COc1ccc2c(c1)CCCN2C(=O)C1CCCN(S(=O)(=O)c2c(C(C)C)cc(C(C)C)cc2C(C)C)C1 (stereo not drawn) | · | · | 18.1 | · | · | -4.4 | · | · | ·
COc1cc(/C=N/NC(=O)c2cc(-c3ccccc3)nc3ccccc23)ccc1O | 58.8* | -4.3 | 10.3 | 3.5 | -3.5 | -13.7 | 11.4 | 15.2 | -98.2
COc1ccccc1N1CCN(c2ncc(C(=O)N3CCN(c4cccc(Cl)c4)CC3)c3ccccc23)CC1 | 60.6* | 7.5 | 2.7 | -20.6 | -4.5 | -6.0 | 67.3* | 23.0 | 23.7
SMILES | Gli-Sufu block | NCOA3 inh | NR2F2 inh | NCOA1 inh | LRH-1 inv ag | NCOA2 inhibitor | Gli antag conf | Gli cytotox | Wnt3a counter
CC(C)(C)OC(=O)NCCc1ccccc1/C=C/S(=O)(=O)NC1CCCC1 | · | · | 0.1 | · | · | 1.5 | · | · | ·
N#Cc1cccc(OC[C@@H](O)CN2CCC(C(O)(c3ccccc3)c3ccccc3)CC2)c1 | · | · | -11.1 | · | · | -20.0 | · | · | ·
CCOC(=O)c1c(CC(C)C)csc1NC(=O)COC(=O)c1cc(OC)c(OC)cc1[N+](=O)[O-] | 56.0* | 16.3 | 11.4 | 3.4 | 13.9 | 6.2 | 31.7 | 16.8 | -33.5
O=C(C1CCC(C(=O)N2CCCCC2)CC1)N1CCCCC1 (stereo not drawn) | -13.6 | 21.5 | -18.7 | 20.1 | 2.3 | -0.3 | · | · | ·
CCOC(=O)CN1C(=O)/C(=C/c2ccccc2Br)Oc2ccccc21 | 57.2* | 5.2 | 2.0 | 8.4 | 9.0 | -6.1 | 12.1 | 6.5 | -7.8
CCN(CC)C(=O)c1ccc(S(=O)(=O)N2CCC(c3nc4ccccc4s3)CC2)cc1 | 58.6* | 32.3 | 11.0 | 0.3 | -7.4 | 13.2 | 41.7 | 9.8 | 3.2
COc1ccc(C(=O)N2CCN(c3cccc(Cl)c3)CC2)c(OC)c1 | 12.4 | 6.2 | -7.9 | 4.7 | -3.7 | -3.4 | · | · | ·
Cc1nn(C)cc1CN1CCCC(C(=O)c2ccc(-c3ccccc3)cc2)C1 (stereo not drawn) | 53.5 | 10.0 | -4.1 | 1.9 | 1.4 | 0.8 | 25.0 | 21.6 | -58.6
CC(C)n1cnc2c(Nc3ccc(F)c(Cl)c3)nc(NCCO)nc21 | 14.4 | -6.6 | -1.1 | -14.9 | 8.7 | -46.1 | · | · | ·
CN(CCc1ccccn1)C(=O)Cn1nc(-c2ccccc2)ccc1=O | · | · | -30.0 | · | · | -4.4 | · | · | ·
Cn1c(=O)c2c(nc(NCc3ccc4c(c3)OCO4)n2Cc2ccccc2F)n(C)c1=O | 42.3 | -29.5 | 0.4 | -23.0 | 0.3 | -49.7 | · | · | ·
CN(Cc1ccc(Cl)cc1Cl)C(=O)c1cccc(S(=O)(=O)N2CCN(c3ccccc3)CC2)c1 | 29.3 | -7.1 | 17.1 | 3.8 | 4.4 | 28.2 | · | · | ·
Cc1cccc(NC(=O)c2cnn(-c3ccc(F)cc3)c2C2CCNCC2)c1C | 54.8 | 4.2 | -10.1 | 13.9 | -1.0 | 5.4 | 18.1 | -1.2 | 11.3
